Results reported in ChEMBL document CHEMBL3988442, “University of Dundee, Small-Polar-MMV Screening Library” (2021).
Hit rate of the full screen: of about 48,000 compounds, about 13,000 (27%) showed an effect of 50% or more. Some of the results follow.

test system: Wolbachia pipientis; assay: Anti-Wolbachia Cell-Based Screen; assay type: functional; design: scale not given: in the data most compounds retested in dose-response had high values; settings: 5 µM

In order of rising “Percent Effect” value:
1. CCCc1cc(C(=O)N2C[C@H](O)[C@@H](N3CCCC3)C2)ccn1  -25.18%
2. CCN(CC(=O)NC)C(=O)c1csc(Cc2ccccc2)n1  -20.14%
3. CCN(CC(=O)NC(C)C)C(=O)c1csc(Cc2ccccc2)n1  -19.99%
4. CCS(=O)(=O)N1CCc2nnc(CN(C)C(C)C)n2CC1  -16.92%
5. CCn1nc(C)c(CNC(=O)NCC(C)(O)c2ccco2)c1C (configuration not stated)  -13.65%
6. COCc1nc(C(=O)NS(=O)(=O)c2ccc(F)c(F)c2)cs1  -13.23%
7. CNS(=O)(=O)c1ccc(CNC(=O)c2cc(-c3ccccn3)no2)cc1  -10.88%
8. O=C(c1coc(CN2CCN(c3ccccc3F)CC2)n1)N1CCCC1  -9.887%
9. CCc1ccc(C(C)NCc2nccn2Cc2ccccc2)o1 (configuration not stated)  -9.423%
10. CC(=O)Nc1nc(C(=O)NCCOc2ccccc2F)cs1  -9.068%
11. CC(C(=O)Nc1ncccn1)N1CCCN(c2nccs2)CC1 (configuration not stated)  -8.894%
12. CCNC(=O)N(Cc1cccc(OC)c1)C1CCC(O)CC1 (configuration not stated)  -8.682%
13. CC(C)NC(=O)CCNC(=O)Nc1cnn(-c2ccccc2F)c1  -8.567%
14. COC(=O)CCN(C)C(=O)c1ccc(-c2cscn2)cc1  -8.458%
15. CN(C)Cc1nnc2n1CCN(c1cnccn1)CC2.O=C(O)C(F)(F)F  -7.956%
16. CC(C)c1cc(C(=O)N(c2ccc(F)cn2)C2CCOCC2)on1  -4.853%
17. Fc1cnc(N2CCn3c(CN4CCCC4)nnc3C2)nc1.O=C(O)C(F)(F)F  -4.314%
18. O=C(NCCc1ccc(Cl)cc1)c1coc(CN2CCOCC2)c1  -3.788%
19. Cc1nn(-c2ccccc2)c2c1C(c1ccc(C(=O)O)cc1)CC(=O)N2 (configuration not stated)  -3.155%
20. CNS(=O)(=O)c1cccc(CNC(=O)NCC2CCOC2)c1 (configuration not stated)  -2.881%
21. Cc1ccccc1C(=O)N1CC2(COC(C)(C)OC2)C1  -1.566%
22. CS(=O)(=O)c1ccc(NC(=O)N2C[C@H](O)[C@@H](N3CCOCC3)C2)cc1  -0.5097%
23. CCn1c(C)cc(C(=O)NCc2cccc(S(=O)(=O)NC)c2)c1C  -0.4884%
24. OCCOc1ccc(NCc2cccc3[nH]ccc23)cn1  0.765%
25. O=C(O)C(F)(F)F.O=C(c1ccccc1)N1C[C@@H]2CCCO[C@@H]2[C@H](N2CCCC2)C1  0.7695%
26. Fc1cnc(N2CCCn3c(nnc3Cn3cccc3)C2)nc1.O=C(O)C(F)(F)F  0.8563%
27. Cc1nn(-c2ccccc2)c(C)c1CNC(=O)NC1CC(=O)N(C)C1 (configuration not stated)  1.592%
28. CN(C)CCOCc1nnc2n1CCN(c1cnccn1)CC2  1.736%
29. N#Cc1ccc(CN2CCc3sccc3C2)c(F)c1  2.911%
30. CCn1nc(C)c(CNC(=O)NCC(C)(O)c2ccccc2)c1C (configuration not stated)  3.084%
31. c1cnc(N2CCCn3c(nnc3Cn3cccn3)C2)nc1  3.271%
32. CNS(=O)(=O)c1ccc(CNC(=O)c2cc(C)no2)cc1  3.551%
33. Cc1nc(C)c(CC(=O)NCc2ccccc2F)s1  8.727%
34. Cn1cccc1C(=O)N1C[C@@H]2CCCO[C@@H]2[C@H](N2CCOCC2)C1  10.78%
35. CCNC(=O)CN(CC)C(=O)Cc1csc(C(C)C)n1  11.15%
36. CCc1ccc(CNC(=O)CCc2nnc(-c3ccc(C)s3)o2)nc1  18.56%
37. Cc1ccc(-n2nc(C)c3c2NC(=O)CC3c2cnc(N)s2)cc1 (configuration not stated)  19.39%
38. CCn1nc(C)c(CNC(=O)NCC(C)(O)c2ccc(C)o2)c1C (configuration not stated)  57.07%
39. CC1=C(C#N)C(=O)NC(=O)/C1=C\c1c(C)nn(-c2ccccc2)c1O  95.98%
40. CCNC(=O)CN(CC)C(=O)c1csc(Cc2ccccc2F)n1  97.94%
41. c1ccn(Cc2nnc3n2CCCN(c2cnccn2)C3)c1  100.7%
42. CCc1ccc(C(=O)NCc2cccc(S(=O)(=O)NC)c2)o1  104.9%
43. OCc1nnc2n1CCN(c1cnccn1)C2  108%
44. CC1=C(C#N)C(=O)NC(=O)/C1=C\c1c(C)nn(-c2ccc(Cl)cc2)c1O  109.3%
45. CC(C)NC(=O)CNC(=O)c1csc(Cc2ccccc2F)n1  109.5%
46. CC(C)N(C)Cc1nnc2n1CCCN(c1cnccn1)C2  115.4%
47. COC(=O)CCN(C)C(=O)c1csc(Cc2ccccc2F)n1  117.5%
48. CC1=C(C#N)C(=O)NC(=O)/C1=C\c1c(C)nn(-c2ccc(C)cc2)c1O  117.9%
49. CC(C)NC(=O)CN(C)C(=O)c1csc(Cc2ccccc2F)n1  122.3%
50. CNS(=O)(=O)c1cccc(CNC(=O)c2cc(C)no2)c1  131.9%
51. CC(=O)N1CCN([C@@H]2CN(C(=O)c3ccccc3)C[C@H]2O)CC1  163.7%
52. CC(=O)N1CCN([C@@H]2CN(C(=O)c3ccccc3C)C[C@H]2O)CC1  166%
